Measured values from PubChem BioAssay (Tox21).
Unmarked numbers belong to inactive results. Inconclusive results are not listed. Where a call stands in place of a potency, no number is given. Activity calls are given as the source filed them. Unless noted, the call rests on the fitted dose curve; in most records, active means well fitted curve in the direction sought with a large enough effect in the repeat runs; inconclusive means weak or mixed curves; inactive means no such curve, though single readings can be large; an effect the other way counts as inactive or inconclusive.

Legend:
[1] = qHTS assay to identify small molecule agonists of the hypoxia (HIF-1) signaling pathway - cell viability counter screen (AID 1224844; calls by dose curve; further: nearly all actives have a fitted effect of over 50% in size)
Summary of the method: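 ME-180 HRE-bla cells, 2,000/well, 0.5% dialyzed FBS; 5 hr settle, 17 hr compound at 37C/5% CO2; CCF4-AM reporter read first, then CellTiter-Glo luminescence after 30 min RT.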

[2] = qHTS assay to identify small molecule agonists of H2AX (AID 1224845; active means well fitted activation curve with a large enough effect in the signal ratio in the repeat runs, not every such curve was filed as active; the % refers to the signal ratio)
Summary of the method: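 Phospho-H2AX Ser139 measured by HTRF (ex 320 nm; em 665 and 620 nm) after 24 hr antibody incubation. Compounds, 15 concentrations, 0.76% DMSO, were applied to CHO-K1 cells for 3hr at 37C before lysis.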

[3] = qHTS assay to identify small molecule agonists of the hypoxia (HIF-1) signaling pathway (AID 1224846; active means well fitted activation curve with a large enough effect in the signal ratio in the repeat runs, not every such curve was filed as active; the % refers to the signal ratio)
Summary of the method: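 Cell line: CellSensor HRE-bla ME-180; 2,000 cells/well; 0.5% dialyzed FBS; 5 h preincubation; DMSO compound pin transfer; 17 h, 37C, 5% CO2; CCF4-AM added; bla FRET signal scored for activation.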

[4] = qHTS assay to identify small molecule agonists of H2AX - cell viability counter screen (AID 1224847; calls by dose curve; further: top concentration of the series differs between compounds; nearly all actives have a fitted effect of over 30% in size)
Summary of the method: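 Compounds tested at 15 concentrations were incubated 3 hr at 37C with wild-type CHO-K1 cells; cellular ATP-based luminescence (CellTiter-Glo) indicated viability.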

[5] = qHTS assay to identify small molecule antagonists of the estrogen related receptor (ERR) signaling pathway from Tox21 library (AID 1224848); further: nearly all actives have a fitted effect of over 50% in size
Summary of the method: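 Reading was by luminescence 30 min after ONE-Glo addition. Before that, ERR cells at 2,000 per well had rested 6 h at 37 C/5% CO2 and then received pin-tooled compounds in DMSO for 18 h at 37 C.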

[6] = qHTS assay to identify small molecule agonists of the estrogen related receptor (ERR) signaling pathway from Tox21 library (AID 1224849; calls by dose curve; further: nearly all actives have a fitted effect of over 15% in size); conditions: ERR reporter cell line, ONE-Glo luciferase, 18 h; at 92.4 µM (top of the series) unless noted
Summary of the method: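 ERR cells, 6 h pre-incubation 37 C/5% CO2; cpd in DMSO pinned; 18 h 37 C; ONE-Glo added, 30 min RT; luminescence read. Agonist mode, qHTS.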

[7] = qHTS RealTime-Glo MT Cell Viability Assay in HepG2 cells - 24 hour (AID 1224867); further: nearly all actives have a fitted effect of over 50% in size
Summary of the method: (§1)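 qHTS, HepG2, 600 cells/well, RealTime-Glo (NanoLuc + prosubstrate) added with cells; 5 h preincubation; DMSO compound addition; 37 C; luminescence at 0/8/16/24/32/40 h.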

[8] = qHTS RealTime-Glo MT Cell Viability Assay in HEK293 cells - 32 hour (AID 1224868); further: nearly all actives have a fitted effect of over 50% in size; further: potency means the concentration at half of the fitted maximal effect
Summary of the method: (§2)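 Assay medium contained NanoLuc luciferase plus cell-permeant prosubstrate, added with HEK293 cells at 600 cells/well. After 5 h at 37 C/5% CO2 compounds were added; plates stayed at 37 C for 40 h with serial luminescence reads.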

[9] = A CellTox Green Cytotoxicity Assay to monitor cytotoxicity in HEK293 cells - 0 hour (AID 1224869); further: nearly all actives have a fitted effect of over 50% in size
Summary of the method: (§3)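 Nonlytic real-time cytotoxicity: HEK293 + CellTox Green reagent plated, 5 h preincubation, pintool compound addition (23 nL in DMSO), 37 C for 40 h, fluorescence measured at successive time points.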

[10] = qHTS RealTime-Glo MT Cell Viability Assay in HepG2 cells - 40 hour (AID 1224870); further: nearly all actives have a fitted effect of over 50% in size
Summary of the method: (§4)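 Real-time viability: cells seeded at 600 per well together with NanoLuc and cell-permeant prosubstrate, compounds added after 5 h incubation. Luminescence tracked at 0, 8, 16, 24, 32 and 40 h of exposure.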

[11] = A CellTox Green Cytotoxicity Assay to monitor cytotoxicity in HEK293 cells - 40 hour (AID 1224871); further: nearly all actives have a fitted effect of over 45% in size
Summary of the method: as §3

[12] = qHTS RealTime-Glo MT Cell Viability Assay in HEK293 cells - 16 hour (AID 1224872); further: nearly all actives have a fitted effect of over 50% in size; further: potency means the concentration at half of the fitted maximal effect
Summary of the method: as §2

[13] = qHTS RealTime-Glo MT Cell Viability Assay in HepG2 cells - 8 hour (AID 1224873); further: nearly all actives have a fitted effect of over 55% in size
Summary of the method: as §4

[14] = qHTS RealTime-Glo MT Cell Viability Assay in HEK293 cells - 40 hour (AID 1224874); conditions: RealTime-Glo luminescence; max response: stronger effect = lower value; further: nearly all actives have a fitted effect of over 50% in size
Summary of the method: (§5)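 Cells were seeded together with NanoLuc luciferase and a prosubstrate that viable cells reduce to a luciferase substrate. After a 5 h incubation at 37 C/5% CO2, compounds were added and luminescence was measured repeatedly during 40 h of treatment.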

[15] = A CellTox Green Cytotoxicity Assay to monitor cytotoxicity in HEK293 cells - 24 hour (AID 1224875); further: nearly all actives have a fitted effect of over 45% in size
Summary of the method: as §3

[16] = qHTS RealTime-Glo MT Cell Viability Assay in HepG2 cells - 32 hour (AID 1224877); further: nearly all actives have a fitted effect of over 55% in size
Summary of the method: as §1

[17] = A CellTox Green Cytotoxicity Assay to monitor cytotoxicity in HepG2 cells - 24 hour (AID 1224878); further: nearly all actives have a fitted effect of over 45% in size
Summary of the method: (§6)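 Read-out is fluorescence of a cyanine dye excluded from live cells that stains DNA of dead HepG2 cells, with signal proportional to cytotoxicity. Plates were read at 0, 8, 16, 24, 32 and 40 h after compound addition.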

[18] = A CellTox Green Cytotoxicity Assay to monitor cytotoxicity in HepG2 cells - 40 hour (AID 1224879); further: nearly all actives have a fitted effect of over 40% in size
Summary of the method: as §6

[19] = qHTS RealTime-Glo MT Cell Viability Assay in HEK293 cells - 0 hour (AID 1224880); further: top concentration of the series differs between compounds; nearly all actives have a fitted effect of over 45% in size
Summary of the method: as §5

[20] = A CellTox Green Cytotoxicity Assay to monitor cytotoxicity in HepG2 cells - 16 hour (AID 1224876); further: nearly all actives have a fitted effect of over 45% in size
Summary of the method: as §6

Row | SMILES | Potency [1] | Potency [2] | outcome [3] | Potency [4] | Potency [5] | activity change, positive = activation [6] [%] | Potency [7] | Potency [8] | Potency [9] | Potency [10] | Potency [11] | Potency [12] | Potency [13] | max response [14] [%] | Potency [15] | Potency [16] | Potency [17] | Potency [18] | Potency [19] | Potency [20]
1 | ClC1=C(Cl)[C@]2(Cl)[C@@H]3[C@@H](Cl)[C@@H](Cl)C[C@@H]3[C@@]1(Cl)C2(Cl)Cl | inactive | inactive | inactive | inactive | inactive | 0.0857 | inactive | inactive | inactive | inactive | inactive | inactive | inactive | 15.9 | inactive | inactive | inactive | inactive | inactive | 
2 | COP(N)(=S)OC | inactive | inactive | inactive | inactive | inactive | 3.3 | inactive |  | inactive | inactive | inactive | inactive |  | 0.707 | inactive | inactive |  | inactive | inactive | inactive
3 | O=[N+]([O-])c1cc(Cl)ccc1Cl | inactive | inactive | inactive | inactive |  |  | inactive | inactive | inactive | inactive |  | inactive | inactive | -0.799 | inactive | inactive |  | inactive | inactive | inactive
4 | FC(Cl)(Cl)Cl | inactive | inactive | inactive | inactive |  |  | inactive | inactive | inactive | inactive | inactive | inactive | inactive | -2.7 | inactive | inactive | inactive | inactive | inactive | inactive
5 | CC(C)CCCCCOC(=O)c1ccccc1C(=O)OCCCCCC(C)C | inactive | inactive | inactive | inactive |  |  | inactive | inactive | inactive | inactive | inactive | inactive |  | -3.2 | inactive | inactive | inactive | inactive | inactive | inactive
6 | CN(C)C1CSSSC1 | inactive | inactive | inactive | inactive | inactive | -13.3 | inactive |  | inactive |  | inactive |  | inactive | 3.22 | inactive | inactive | inactive | inactive | inactive | inactive
7 | N#Cc1ccc(O)cc1 | inactive | inactive | inactive | inactive |  |  | inactive | inactive | inactive | inactive | inactive | inactive | inactive | -7.33 | inactive | inactive | inactive | inactive | inactive | inactive
8 | CCN | inactive | inactive | inactive | inactive |  |  | inactive | inactive | inactive | inactive | inactive | inactive | inactive | 19.6 | inactive | inactive | inactive | inactive | inactive | inactive
9 | CCOC(=O)OC1=C(c2cc(C)ccc2C)C(=O)NC12CCC(OC)CC2 (configuration not stated) | inactive | inactive | inactive | inactive |  |  | inactive | inactive | inactive | inactive | inactive | inactive | inactive | -0.185 | inactive | inactive | inactive | inactive | inactive | inactive
10 | CC(C)(C)OO | inactive | inactive | inactive | inactive |  |  | inactive | inactive | inactive | inactive | inactive | inactive |  | 12.3 | inactive | inactive | inactive | inactive | inactive | inactive
11 | CN(CCCC(O)c1cccnc1)N=O (configuration not stated) | inactive | inactive | inactive | inactive |  |  | inactive | inactive | inactive | inactive | inactive | inactive | inactive | -1.33 | inactive | inactive | inactive | inactive | inactive | inactive
12 | Nc1c(Oc2ccccc2)cc(O)c2c1C(=O)c1ccccc1C2=O | inactive | inactive | inactive | inactive |  |  | inactive | 19 µM (active) | inactive |  | inactive | 10.7 µM (active) | inactive |  | inactive | inactive | inactive | inactive | inactive | inactive
13 | C[C@@H](Oc1ccc(Cl)cc1Cl)C(=O)O | inactive | inactive | inactive | inactive |  |  | inactive |  | inactive | inactive | inactive | inactive |  | 0.534 | inactive | inactive |  | inactive |  | 
